The supplement of paper PMC12645437, “Orthogonal IMiD-Degron Pairs Induce Selective Protein Degradation in Cells” (ACS Chemical Biology, 2025)
The full ranking holds about 8,300 sequences; the median of “log2 fold change of degron read counts, EGFP-low vs EGFP+ sorted cells (limma voom), compound-induced degradation” is about -1.1, and the highest 2% start at about 3.2. The full list was thinned out, with the highest values kept by preference.

Molecular target: T1, CRBN, Q96SW2
T1 chain: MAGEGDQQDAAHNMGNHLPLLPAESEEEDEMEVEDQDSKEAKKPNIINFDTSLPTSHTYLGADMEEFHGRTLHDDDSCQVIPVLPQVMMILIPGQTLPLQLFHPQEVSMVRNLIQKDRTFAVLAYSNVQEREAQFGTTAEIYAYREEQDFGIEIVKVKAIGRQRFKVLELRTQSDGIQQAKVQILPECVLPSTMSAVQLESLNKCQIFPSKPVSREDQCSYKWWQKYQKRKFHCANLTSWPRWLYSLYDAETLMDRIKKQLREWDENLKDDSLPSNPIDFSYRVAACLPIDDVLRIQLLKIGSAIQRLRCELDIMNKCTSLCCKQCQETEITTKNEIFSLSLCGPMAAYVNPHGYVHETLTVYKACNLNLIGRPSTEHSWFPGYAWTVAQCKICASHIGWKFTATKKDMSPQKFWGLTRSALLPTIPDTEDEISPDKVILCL
Assay: log2 fold change of degron read counts, EGFP-low vs EGFP+ sorted cells (limma voom), compound-induced degradation; higher = more compound-induced degradation of the degron-EGFP fusion; degrons are variants of IKZF1/3 zinc finger 2; compound dose not given here
Conditions: Jurkat, 18 h

[1] = compound: compound 19 (5-tert-butyl-thalidomide)
[2] = compound: compound 22 (5-morpholino-thalidomide)
[3] = compound: compound 33 (diphenyl IMiD analogue)
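Further: pooled lentiviral library of zinc finger degron-EGFP fusions in mCherry-positive Jurkat cells, FACS-sorted after compound exposure, with degron abundance counted by next-generation sequencing.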

B1: 46F_47A_49N_50I_52G_53A_54C_55F_67L_, Q9UKT9 (peptide)
chain: FACNICGACFTQKGNLLRHIKL
log2 fold change of degron read counts [1]: 2.13
log2 fold change of degron read counts [2]: 1.95
log2 fold change of degron read counts [3]: 0.735
log2 fold change of degron read counts (compound: thalidomide): -0.49

B2: 46F_47K_49E_50I_52G_53R_54R_55F_67L_, Q9UKT9 (peptide)
chain: FKCEICGRRFTQKGNLLRHIKL
log2 fold change of degron read counts [1]: -2.87
log2 fold change of degron read counts [2]: -3.55
log2 fold change of degron read counts [3]: -3
log2 fold change of degron read counts (compound: thalidomide): -1.89

B3: 46F_47D_49S_50V_52G_53H_54I_55F_67L_, Q9UKT9 (peptide)
chain: FDCSVCGHIFTQKGNLLRHIKL
log2 fold change of degron read counts [1]: -1.69
log2 fold change of degron read counts [2]: -1.84
log2 fold change of degron read counts [3]: -1.76
log2 fold change of degron read counts (compound: thalidomide): -1.28

B4: 46F_47M_49P_50I_52G_53A_54W_55F_67L_, Q9UKT9 (peptide)
chain: FMCPICGAWFTQKGNLLRHIKL
log2 fold change of degron read counts [1]: -1.26
log2 fold change of degron read counts [2]: -0.611
log2 fold change of degron read counts [3]: 1.3
log2 fold change of degron read counts (compound: thalidomide): -0.221

B5: 46F_47D_49P_50I_52G_53A_54E_55F_67L_, Q9UKT9 (peptide)
chain: FDCPICGAEFTQKGNLLRHIKL
log2 fold change of degron read counts [1]: -0.0781
log2 fold change of degron read counts [2]: -0.933
log2 fold change of degron read counts [3]: 1.14
log2 fold change of degron read counts (compound: thalidomide): 0.579

B6: 46F_47D_49N_50V_52G_53A_54L_55F_67L_, Q9UKT9 (peptide)
chain: FDCNVCGALFTQKGNLLRHIKL
log2 fold change of degron read counts [1]: -2.45
log2 fold change of degron read counts [2]: -2.67
log2 fold change of degron read counts [3]: -0.75
log2 fold change of degron read counts (compound: thalidomide): -0.856

B7: 46F_47R_49P_50I_52G_53H_54E_55F_67L_, Q9UKT9 (peptide)
chain: FRCPICGHEFTQKGNLLRHIKL
log2 fold change of degron read counts [1]: -2.68
log2 fold change of degron read counts [2]: -2.48
log2 fold change of degron read counts [3]: -1.5
log2 fold change of degron read counts (compound: thalidomide): -1.35

B8: 46F_47T_49E_50Q_52G_53A_54H_55F_67L_, Q9UKT9 (peptide)
chain: FTCEQCGAHFTQKGNLLRHIKL
log2 fold change of degron read counts [1]: -1.82
log2 fold change of degron read counts [2]: -1.63
log2 fold change of degron read counts [3]: -0.151
log2 fold change of degron read counts (compound: thalidomide): -0.624

B9: 46F_47V_49N_50Q_52G_53H_54N_55F_67L_, Q9UKT9 (peptide)
chain: FVCNQCGHNFTQKGNLLRHIKL
log2 fold change of degron read counts [1]: -3
log2 fold change of degron read counts [2]: -3.4
log2 fold change of degron read counts [3]: -2.99
log2 fold change of degron read counts (compound: thalidomide): -3.15

B10: 46F_47I_49E_50I_52G_53A_54K_55F_67L_, Q9UKT9 (peptide)
chain: FICEICGAKFTQKGNLLRHIKL
log2 fold change of degron read counts [1]: 0.419
log2 fold change of degron read counts [2]: 2.07
log2 fold change of degron read counts [3]: 0.709
log2 fold change of degron read counts (compound: thalidomide): 2.61

B11: 46F_47T_49E_50I_52G_53A_54K_55F_67L_, Q9UKT9 (peptide)
chain: FTCEICGAKFTQKGNLLRHIKL
log2 fold change of degron read counts [1]: 0.913
log2 fold change of degron read counts [2]: 1.9
log2 fold change of degron read counts [3]: 0.245
log2 fold change of degron read counts (compound: thalidomide): 2.71

B12: 46F_47M_49E_50I_52G_53A_54K_55F_67L_, Q9UKT9 (peptide)
chain: FMCEICGAKFTQKGNLLRHIKL
log2 fold change of degron read counts [1]: 0.747
log2 fold change of degron read counts [2]: -0.267
log2 fold change of degron read counts [3]: 0.58
log2 fold change of degron read counts (compound: thalidomide): 1.27

B13: 46F_47G_49E_50I_52G_53A_54K_55F_67L_, Q9UKT9 (peptide)
chain: FGCEICGAKFTQKGNLLRHIKL
log2 fold change of degron read counts [1]: 3.49
log2 fold change of degron read counts [2]: 1.63
log2 fold change of degron read counts [3]: -1.11
log2 fold change of degron read counts (compound: thalidomide): 1.73

B14: 46F_47W_49E_50I_52G_53A_54K_55F_67L_, Q9UKT9 (peptide)
chain: FWCEICGAKFTQKGNLLRHIKL
log2 fold change of degron read counts [1]: 3.96
log2 fold change of degron read counts [2]: 3.75
log2 fold change of degron read counts [3]: 1.53
log2 fold change of degron read counts (compound: thalidomide): 1.31

B15: 46F_47A_49E_50I_52G_53A_54K_55F_67L_, Q9UKT9 (peptide)
chain: FACEICGAKFTQKGNLLRHIKL
log2 fold change of degron read counts [1]: 3.82
log2 fold change of degron read counts [2]: 1.86
log2 fold change of degron read counts [3]: -1.82
log2 fold change of degron read counts (compound: thalidomide): 1.35

B16: 46F_47V_49E_50I_52G_53A_54K_55F_67L_, Q9UKT9 (peptide)
chain: FVCEICGAKFTQKGNLLRHIKL
log2 fold change of degron read counts [1]: 1.42
log2 fold change of degron read counts [2]: 1.89
log2 fold change of degron read counts [3]: 0.387
log2 fold change of degron read counts (compound: thalidomide): 3.07

B17: 46F_47R_49E_50I_52G_53A_54K_55F_67L_, Q9UKT9 (peptide)
chain: FRCEICGAKFTQKGNLLRHIKL
log2 fold change of degron read counts [1]: -0.269
log2 fold change of degron read counts [2]: -0.354
log2 fold change of degron read counts [3]: 0.56
log2 fold change of degron read counts (compound: thalidomide): 1.68

B18: 46F_47F_49N_50Q_52G_53A_54A_55F_67L_, Q9UKT9 (peptide)
chain: FFCNQCGAAFTQKGNLLRHIKL
log2 fold change of degron read counts [1]: -1.05
log2 fold change of degron read counts [2]: -0.697
log2 fold change of degron read counts [3]: -0.811
log2 fold change of degron read counts (compound: thalidomide): -1.91

B19: 46L_47M_49P_50I_52G_53F_54I_55C_67L_, Q9UKT9 (peptide)
chain: LMCPICGFICTQKGNLLRHIKL
log2 fold change of degron read counts [1]: -0.334
log2 fold change of degron read counts [2]: 0.292
log2 fold change of degron read counts [3]: 2.06
log2 fold change of degron read counts (compound: thalidomide): 1.27

B20: 46L_47R_49N_50Q_52G_53F_54G_55C_67L_, Q9UKT9 (peptide)
chain: LRCNQCGFGCTQKGNLLRHIKL
log2 fold change of degron read counts [1]: -1.13
log2 fold change of degron read counts [2]: -1.8
log2 fold change of degron read counts [3]: -1.41
log2 fold change of degron read counts (compound: thalidomide): -1.08

B21: 46F_47F_49S_50V_52G_53H_54E_55F_67L_, Q9UKT9 (peptide)
chain: FFCSVCGHEFTQKGNLLRHIKL
log2 fold change of degron read counts [1]: -2.81
log2 fold change of degron read counts [2]: -3.34
log2 fold change of degron read counts [3]: -3.2
log2 fold change of degron read counts (compound: thalidomide): -2.56

B22: 46F_47C_49P_50I_52G_53A_54M_55F_67L_, Q9UKT9 (peptide)
chain: FCCPICGAMFTQKGNLLRHIKL
log2 fold change of degron read counts [1]: 1.6
log2 fold change of degron read counts [2]: 1.26
log2 fold change of degron read counts [3]: 2.22
log2 fold change of degron read counts (compound: thalidomide): 1.23

B23: 46F_47S_49N_50Q_52G_53H_54T_55F_67L_, Q9UKT9 (peptide)
chain: FSCNQCGHTFTQKGNLLRHIKL
log2 fold change of degron read counts [1]: -2.44
log2 fold change of degron read counts [2]: -2.51
log2 fold change of degron read counts [3]: -2.85
log2 fold change of degron read counts (compound: thalidomide): -2.59

B24: 46F_47M_49N_50V_52G_53A_54D_55F_67L_, Q9UKT9 (peptide)
chain: FMCNVCGADFTQKGNLLRHIKL
log2 fold change of degron read counts [1]: -2.78
log2 fold change of degron read counts [2]: -2.8
log2 fold change of degron read counts [3]: 1.31
log2 fold change of degron read counts (compound: thalidomide): -1.76

B25: 46L_47Y_49P_50I_52G_53F_54I_55C_67L_, Q9UKT9 (peptide)
chain: LYCPICGFICTQKGNLLRHIKL
log2 fold change of degron read counts [1]: 2.94
log2 fold change of degron read counts [2]: 2.9
log2 fold change of degron read counts [3]: 1.98
log2 fold change of degron read counts (compound: thalidomide): 0.937

B26: 46F_47S_49N_50V_52G_53A_54P_55F_67L_, Q9UKT9 (peptide)
chain: FSCNVCGAPFTQKGNLLRHIKL
log2 fold change of degron read counts [1]: 0.819
log2 fold change of degron read counts [2]: 0.453
log2 fold change of degron read counts [3]: -0.105
log2 fold change of degron read counts (compound: thalidomide): 0.146

B27: 46F_47K_49E_50I_52G_53A_54G_55F_67L_, Q9UKT9 (peptide)
chain: FKCEICGAGFTQKGNLLRHIKL
log2 fold change of degron read counts [1]: 2.69
log2 fold change of degron read counts [2]: -0.466
log2 fold change of degron read counts [3]: -0.772
log2 fold change of degron read counts (compound: thalidomide): 0.328

B28: 46F_47M_49E_50I_52G_53A_54G_55F_67L_, Q9UKT9 (peptide)
chain: FMCEICGAGFTQKGNLLRHIKL
log2 fold change of degron read counts [1]: 2.81
log2 fold change of degron read counts [2]: 1.95
log2 fold change of degron read counts [3]: 2.73
log2 fold change of degron read counts (compound: thalidomide): 1.31

B29: 46F_47S_49E_50I_52G_53A_54G_55F_67L_, Q9UKT9 (peptide)
chain: FSCEICGAGFTQKGNLLRHIKL
log2 fold change of degron read counts [1]: 3.39
log2 fold change of degron read counts [2]: 1.57
log2 fold change of degron read counts [3]: 1.23
log2 fold change of degron read counts (compound: thalidomide): 0.613

B30: 46F_47C_49E_50I_52G_53A_54G_55F_67L_, Q9UKT9 (peptide)
chain: FCCEICGAGFTQKGNLLRHIKL
log2 fold change of degron read counts [1]: 3.68
log2 fold change of degron read counts [2]: 2.09
log2 fold change of degron read counts [3]: 1.63
log2 fold change of degron read counts (compound: thalidomide): 1.42

B31: 46F_47V_49E_50I_52G_53A_54G_55F_67L_, Q9UKT9 (peptide)
chain: FVCEICGAGFTQKGNLLRHIKL
log2 fold change of degron read counts [1]: 1.53
log2 fold change of degron read counts [2]: 3.07
log2 fold change of degron read counts [3]: 1.92
log2 fold change of degron read counts (compound: thalidomide): 3.23
